Data as given in PubChem BioAssay.
Calls of active or inactive are those of the source.

Tests used:
[1] = compound effects on lung adenocarcinoma cell viability – A549, calcein-AM fluorescence, 48 h, basal, profiling panel (AID 1162); conditions: higher = more signal
[2] = compound effects on differentiated 3T3-L1 adipocyte viability – cell-based, 3T3-L1 adipocytes, calcein-AM fluorescence, 48 h, basal, profiling panel (AID 1163); conditions: 3T3-L1 adipocytes viability, higher = more signal
[3] = compound effects on hepatocellular carcinoma cell viability – HepG2, calcein-AM fluorescence, 48 h, basal, profiling panel (AID 1164); conditions: higher = more signal
[4] = compound effects on multiple myeloma cell viability – MM1S, calcein-AM fluorescence, 48 h, basal, profiling panel (AID 1165); conditions: higher = more signal
[5] = calcein-AM signal in unstimulated myeloma cells – cell-based, calcein-AM fluorescence, 48 h, PK04 Diversity Set, profiling panel (AID 1166); conditions: RPMI8226 myeloma viability, higher = more signal;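 note: cells grown under basal conditions without added stimulus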
[6] = JC-1 mitochondrial signal, unstimulated HepG2 cells – cell-based, JC-1 fluorescence, 24 h, 100 nL compound, profiling panel (AID 1167); conditions: HepG2 mitochondrial potential, higher = more signal
[7] = JC-1 mitochondrial signal, unstimulated adipocytes – cell-based, JC-1 fluorescence, 3T3-L1 adipocytes, 24 h, 100 nL compound, profiling panel (AID 1168); conditions: JC-1 mitochondrial fluorescence, higher = more signal, called active from +8 up or from −8 down
[8] = JC-1 mitochondrial signal, unstimulated myeloma cells – cell-based, JC-1 fluorescence, RPMI8226, 24 h, 100 nL compound, profiling panel (AID 1169); conditions: JC-1 mitochondrial potential fluorescence, higher = more signal
[9] = JC-1 mitochondrial signal, unstimulated MM1S myeloma – cell-based, JC-1 fluorescence, 24 h, 100 nL compound, profiling panel (AID 1170); conditions: MM1S mitochondrial potential, higher = more signal
[10] = resazurin metabolic signal in A549 cells – cell-based, resazurin fluorescence, 24 h, PK04 Diversity Set, profiling panel (AID 1171); conditions: A549 viability, higher = more signal, called active from +8 up or from −8 down
Note: test concentration not given here.

Row | SMILES | z-score [1] | z-score [2] | z-score [3] | z-score [4] | z-score [5] | z-score [6] | z-score [7] | z-score [8] | z-score [9] | z-score [10]
1 | COC(=O)[C@H](C)NC(=O)CCC1CC(OC(=O)NCCc2ccc(F)cc2)CC2(CCCC(COC(=O)NCC(c3ccccc3)c3ccccc3)O2)O1 (stereo not given in full) | -0.0262 | -1 | -0.972 | -3.44 | -3.43 | -0.727 | 1.18 (inactive) | -0.379 | -1.37 | 3.22 (inactive)
2 | COC(=O)CC=C[C@@H](C)[C@@H](C=NO[C@@H](C)c1cc(-c2c(C)cc(C)cc2C)no1)OC | -0.542 | 1.05 | -0.618 | 0.0635 | -0.466 | -1.13 | -0.613 (inactive) | -0.549 | -1.19 | 0.16 (inactive)
3 | CO[C@@H]1COC(=O)CC=C[C@@H](C)COC(=O)[C@H](COCc2ccccc2)NC(=O)CC=C[C@H]1C | 0.248 | 0.268 | 0.351 | -0.987 | -0.382 | 0.575 | -0.407 (inactive) | -0.873 | 1.61 | -0.653 (inactive)
4 | CC1CC/C=C\[C@H]2OC34C=CCN(C(C)C)C(=O)[C@H]3N(CCCO)C(=O)[C@@H]4C2C(=O)O1 (stereo not given in full) | -0.478 | -0.156 | -0.381 | -0.929 | 0.449 | 0.486 | 0.51 (inactive) | -0.0642 | 0.687 | 0.385 (inactive)
5 | C=CCOC(=O)[C@H]1[C@@H]2C(=O)O[C@@H](c3ccccc3)[C@@H](c3ccccc3)N2[C@@H](c2ccc(OCCOC(=O)[C@H]3C[C@H]4C(=O)N5CCC[C@H]5C(=O)N4[C@H]3c3cccc(OCCO)c3)cc2)[C@]12C(=O)Nc1ccc(I)cc12 | -0.0113 | 0.199 | 0.144 | 0.817 | -0.452 | -0.0589 | -0.518 (inactive) | -0.855 | -0.122 | 0.9 (inactive)
6 | O=C1[C@H]2[C@H]3[C@H](O)[C@H](O)CC(=NO[C@@H]4O[C@H](CO)[C@@H](O)[C@H](O)[C@H]4O)[C@@H]3CC[C@H]2C(=O)N1Cc1ccccc1 | 0.255 | -0.612 | -0.379 | -0.176 | 1.03 | 0.981 | -0.173 (inactive) | -0.61 | -1.98 | 0.222 (inactive)
7 | COC(=O)[C@H](C)NC(=O)CCC1CC(OC(=O)NCc2ccc3c(c2)OCO3)CC2(CCCC(COC(=O)NCCOc3ccccc3)O2)O1 (stereo not given in full) | 1.99 | 0.714 | 0.748 | 0.0937 | 0.487 | 0.916 | 1.67 (inactive) | -0.647 | -1.09 | 0.294 (inactive)
8 | COC(=O)[C@H](C)NC(=O)[C@@H](C)CO | -0.562 | 0.945 | -0.524 | 0.363 | -1.21 | -0.355 | -0.0968 (inactive) | -0.04 | 0.384 | -0.939 (inactive)
9 | CC(=O)OC[C@H]1O[C@H](CC=NOC[C@@H](C)[C@H](OCc2ccccc2)C(C)C)C=C[C@@H]1OC(C)=O | -0.878 | -0.612 | -1.02 | -0.886 | 0.128 | -0.713 | -1.71 (inactive) | 1.17 | -0.482 | 0.286 (inactive)
10 | CO[C@@H]1COC(=O)CCC[C@@H](C)[C@H](OC)COC(=O)[C@H](Cc2ccccc2)NC(=O)CC=C[C@H]1C | 0.0498 | 0.134 | -0.829 | 0.355 | -1.25 | 2.07 | -1.18 (inactive) | 0.256 | -0.479 | 0.451 (inactive)
